ELG1 genotoxic: induces genotoxicity in HEK293T cells with luciferase-tagged ELG1; 330,000 compounds, 1.3% hits; HEK293T ELG1-luciferase reporter, luminescence, 16 h; Potency, µM (highest dose often 46 µM), without a hit: at the highest dose activity change, positive = activation, actives largely listed as activators; further: % of control where 0% means no effect; nearly all actives have a fitted effect of over 60% in size
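Genotoxic stress is detected as increased luminescence from luciferase-tagged ELG1 in HEK293T cells, measured with ONE-Glo after a 16 hr treatment at 37 °C.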
SMN2 splice enh: SMN2 splice variant enhancement; HEK293 SMN2-luciferase splicing reporter, luminescence, 30-36 h; Potency, µM (doses to about 46.1 µM), inactives show at the highest dose activity change, positive = activation, hits mostly activators; 210,000 compounds, 2.8% hits; AID 1458; further: % of control where 0% means no effect; nearly all actives have a fitted effect of over 55% in size
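HEK293 cells carry an SMN2 minigene-luciferase reporter in which exon 7 inclusion puts luciferase in frame. Cells were seeded at 2000 cells/well, attached for 10-12 hours, then exposed to compounds for 30-36 hours at 37C before ONE-Glo luminescence.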
NPC1 prom act: NPC1 promoter activation | 320,000 compounds, 2.4% hits | Huh7 NPC1 promoter luciferase reporter, 24 h | Potency, µM (doses to about 9.22 µM), for inactives: at the top dose activation, hits mostly activators; further: % of control where 0% means no effect; nearly all actives have a fitted effect of over 60% in size
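Cells: Huh7 expressing luciferase under the NPC1 promoter, 1500/well. Seeded 2 h, compound added, incubated 24 h at 37 °C. Luciferase reagent, 10 min ambient, then luminescence.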
Rab9 prom act: activators of Rab9 promoter; AID 485297; Potency, µM (top dose mostly 9.22 µM), for inactives: top-dose activation, negative = inhibition, hits mostly activators; 320,000 compounds, 2.8% hits; Huh7 Rab9 promoter-luciferase reporter, luminescence, 24 h; further: % of control where 0% means no effect; nearly all actives have a fitted effect of over 60% in size
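Steps: seed 1500 Huh7 Rab9-luc cells per well, rest 2 h at 37 °C; add compound in DMSO; incubate 24 h; add luciferase reagent, 10 min ambient; read luminescence.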
FLuc counter: counter-screen for miR-21 project: firefly luciferase inhibitors or activators | P08659 | purified FLuc, Km substrates, luminescence inhibition | Potency, µM (top dose mostly 57.5 µM), for the others: top-dose activity change, negative = inhibition, actives largely listed as inhibitors | 360,000 compounds, 6.9% hits;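 further: plate controls were vehicle for no effect and reference inhibitor for full effect; nearly all actives have a fitted effect of over 55% in size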
Target sequence (P08659 whole entry, looked up): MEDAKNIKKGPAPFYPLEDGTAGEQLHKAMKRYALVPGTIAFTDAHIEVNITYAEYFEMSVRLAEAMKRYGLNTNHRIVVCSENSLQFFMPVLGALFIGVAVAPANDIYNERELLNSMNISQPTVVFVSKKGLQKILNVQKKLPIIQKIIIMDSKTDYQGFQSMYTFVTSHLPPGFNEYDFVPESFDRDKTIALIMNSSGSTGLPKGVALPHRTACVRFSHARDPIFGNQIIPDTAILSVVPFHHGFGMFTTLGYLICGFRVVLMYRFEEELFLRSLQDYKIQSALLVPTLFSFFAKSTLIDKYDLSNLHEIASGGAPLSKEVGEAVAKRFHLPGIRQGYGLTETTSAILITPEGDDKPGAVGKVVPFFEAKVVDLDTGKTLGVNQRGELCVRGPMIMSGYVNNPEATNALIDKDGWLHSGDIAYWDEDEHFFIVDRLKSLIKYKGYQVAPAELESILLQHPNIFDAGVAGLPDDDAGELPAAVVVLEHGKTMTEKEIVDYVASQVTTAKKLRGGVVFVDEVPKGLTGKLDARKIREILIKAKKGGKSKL
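Purified P. pyralis luciferase (10nM final) with 10uM D-luciferin and 10uM ATP (Km levels) in 50mM Tris acetate pH 7.5, 10mM Mg acetate, 0.01% Tween-20, 0.05% BSA; qHTS 6-point titration, ~60 µM downward; luminescence read.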
Luc counter: counter-screen: inhibitors of Kinase-Glo firefly luciferase; Q27757; Kinase-Glo luciferase, ATP luminescence, 8 min; Potency, µM (highest dose often 38.3 µM), without a hit: at the highest dose activity change, negative = inhibition, most hits filed as inhibitors; 200,000 compounds, 0.28% hits; AID 1379; further: on the % scale 0 is the no-effect control and ±100 the full control effect; nearly all actives have a fitted effect of over 60% in size
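Kinase-Glo luciferase light output from ATP and luciferin was measured with 10 uM ATP, within the enzyme's linear range. Buffer: 50 mM imidazole pH 7.2, 50 mM KCl, 7 mM MgCl2, 0.01% Tween 20, 0.05% BSA; luminescence read after 8 min at ambient temperature.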
Starred values were filed as active, the others as inactive; ? = inconclusive; . = not tested or not shown; [ ] = another dose, or the depositor's remark. In the library only some 7.5% were active in any assay of this set; here they are far more common. The call rests on the fitted dose curve; in most records, active means well fitted curve in the direction sought with a large enough effect; inconclusive means small, poorly fitted or top-dose-only effect, or another doubt; inactive means no such curve, though single readings can be large; an effect the other way counts as inactive or inconclusive. Potency means the concentration at half of the fitted maximal effect.

SMILES	ELG1 genotoxic	SMN2 splice enh	NPC1 prom act	Rab9 prom act	FLuc counter	Luc counter
N#C/C(=N\Nc1ccccc1)C(=N)N1CCOCC1	1%	76%	5%	5%	?	6%
CCC(C(=O)Nc1ccccc1)n1nc(-c2cc(C)ccc2C)ccc1=O (stereo unspecified)	.	-3%	.	.	-18%	.
c1ccc(-c2nnsc2Sc2ccccn2)cc1	4%	-11%	15%	23%	17µM*	2%
COc1ccc(NC(=O)O/N=C/c2ccc(N(C)C)cc2)cc1	7%	.	17%	19%	21µM*	.
CC(C)/C=C1\CCc2c([nH]c3ccccc23)C1=O	-14%	.	12%	?	?	0%
Cc1ccc2nc(-c3ccc(NC(=O)COc4ccc(Cl)c(C)c4)cc3)sc2c1	.	14µM*	.	.	21µM*	.
COc1cccc(C(=O)O[C@H]2[C@H](C)NS(=O)(=O)[C@H]3C[C@@H]4C=C[C@]23O4)c1	4%	.	0%	-1%	1%	.
CCOc1ccccc1OCCCC(=O)Nc1cccc(-n2cnnn2)c1C	4%	.	-1%	-2%	5%	.
O=C(Cc1ccc(Br)cc1)Nc1ncc([N+](=O)[O-])s1	-3%	.	?	?	?	.
O=C(Nc1c(Cl)cccc1Cl)c1cc(-c2ccco2)on1	15%	.	-2%	0%	?	.
COc1ccc(-c2noc(N(c3ccc(F)c(Cl)c3)c3nc(-c4ccc(OC)c(OC)c4)no3)n2)cc1OC	.	3%	.	.	-7%	.
NC(=O)CC(NC(=O)Cc1cccc2ccccc12)c1ccc(N2CCN(c3ccccn3)CC2)c([N+](=O)[O-])c1 (stereo unspecified)	0%	.	-6%	-1%	-2%	.
COc1cc(C(=O)Nc2cc(S(C)(=O)=O)ccc2Cl)ccc1OCC(=O)N1CCOCC1	1%	.	-5%	-4%	3%	.
Cc1cc(O)ccc1N/C=C/c1onc(C)c1[N+](=O)[O-]	?	20µM*	3.2µM*	2.5µM*	?	-10%
CCOc1ccc2nc(NC(=O)C3CCN(C(=O)c4ccco4)CC3)sc2c1	?	.	?	?	15µM*	.
CCOC(=O)CNC(=O)c1sc(NC(=O)c2ccccc2F)nc1C	9.2µM*	.	?	?	11µM*	.
Clc1cccc(CNc2ncnc3c2nc2n3CCCC2)c1	.	.	.	.	-2%	.
Cc1ccc(-n2nc(-c3ccccc3)cc2Nc2ccccc2N)cc1	-3%	-3%	1%	-1%	?	-3%
CCOC(=O)C1=C(C)NC(C)=C(C(=O)OCC)C1c1c(F)c(F)c(F)c(F)c1F	.	.	-27%[46.1 µM]	-31%[46.1 µM]	.	.
COC(=O)[C@]1(CC(C)C)N[C@H](c2ccc(-c3ccc(Cl)c(Cl)c3)cc2)[C@@H]2C(=O)N(C)C(=O)[C@@H]21	-9%	.	0%	0%	0%	.
N/C(=N\OC(=O)COc1ccc(Cl)cc1Br)c1ccncc1	8.2µM*	11µM*	3.5µM*	3.5µM*	11µM*	2%
NS(=O)(=O)c1cccc(NC(=O)Nc2ccc(Cl)cc2)c1	6%	.	30%	18%	7.6µM*	.
Fc1ccc(-c2nnc(-c3ccc(Cl)cc3Cl)o2)cc1	1.6µM*	1µM*	0.22µM*	0.32µM*	0.48µM*	-14%
Cc1ccc2nc(SCC(=O)Nc3ccc4c(c3)OCCO4)[nH]c2c1	17%	-4%	-5%	1%	15µM*	1%
CC(c1cccs1)N(Cc1ccco1)C(=S)Nc1ccccc1Cl (stereo unspecified)	-8%	-82%	-7%	-8%	-9%	-4%
SMILES	ELG1 genotoxic	SMN2 splice enh	NPC1 prom act	Rab9 prom act	FLuc counter	Luc counter
C=CCn1c(NC(=O)c2ccccc2)nc2ccccc21	13%	.	?	?	24µM*	.
Cn1c(C(=O)N2CCCC(C(=O)O)C2)cc2sccc21 (stereo unspecified)	1%	-12%	-1%	0%	3%	0%
CCOC(=O)C1=C(C)N2C(=C(C#N)[C@@H]1c1ccc(C(=O)OC)cc1)SC[C@@]2(O)C(C)(C)C	0%	8%	1%	-3%	4%	-7%
O=[N+]([O-])c1ccccc1OCCCN1CCOCC1	1%	-4%	-4%	-12%	-8%	-1%
COc1ccc(C(=O)N/N=C(\C)c2ccccn2)cc1OC	?	.	-5%	-30%	?	.
c1ccc2cc(-c3cc4ccccn4c3)ccc2c1	3.7µM*	11µM*	3.2µM*	3.2µM*	0.85µM*	-13%
COc1ccc(N2CCN(C(=O)CC34CC5CC(CC(C5)C3)C4)CC2)c([N+](=O)[O-])c1	2%	-60%	-5%	-4%	5%	-1%
Cc1ccc(-c2nnc(-c3ccccc3)o2)cc1	?	2.8µM*	3.2µM*	1.4µM*	2.7µM*	-26%
CC(=O)c1cccc(NC(=S)NC(=O)c2ccccc2C)c1	0%	.	-6%	-5%	?	2%
C/C(=N/Nc1nc(-c2ccc(Cl)cc2)cs1)c1cccs1	17%	?	18%	?	15µM*	-9%
COc1cc(NC(=S)Nc2ccccn2)cc(OC)c1	3%	9%	13%	-1%	9.5µM*	3%
CCCCNc1nc(N)nc(-c2cc(Cl)ccc2O)n1	?	6.3µM*	3.5µM*	2.8µM*	9.5µM*	-1%
CCCn1c(SCc2nc3ccccc3s2)n[nH]c1=O	18µM*	?	20%	3.5µM*	5.4µM*	-13%
CCCCn1c(N)c(N(CCOC)C(=O)c2ccc(N3CCCC3)c([N+](=O)[O-])c2)c(=O)[nH]c1=O	0%	.	0%	-8%	-1%	.
N#C/C(C(=O)c1ccccc1)=C1/CCCCCN1	?	?	?	2.5µM*	21µM*	-8%
CS(=O)(=O)N1CCc2cc(C(=O)OCC(=O)c3ccccc3)ccc21	13µM*	-4%	3.2µM*	3.5µM*	4.8µM*	16%
CCN(CC(=O)Nc1cc(Cl)ccc1C)C(=O)C1COc2ccccc2O1 (stereo unspecified)	0%	.	0%	-4%	-3%	.
O=C(/C=C/c1ccccc1)Nc1ccc(Cl)cn1	?	13µM*	?	?	2.7µM*	1%
